Measurements taken from the supplement of paper PMC9694430.
Where a name gives a salt, the structure may show the parent alone.

These compounds were tested on LOC_OS02G07810-cb001 (assay: thermal shift delta Tm vs DMSO control; higher = stronger stabilization (binding)). Details: 12.5 µM; protein concentration 2 µM.
How it was run: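 Thermal shift values come from differential scanning fluorimetry on purified rice kinase domains made in E. coli, with melting temperatures obtained from Boltzmann fits. Samples of 19.5 μl held 2 μM kinase, 100 mM potassium phosphate pH 7.5, 150 mM NaCl, 10% glycerol, 5 × SYPRO Orange and compound in DMSO, and were heated from 25°C to 95°C at 0.05°C/s. Each shift is a triplicate mean relative to the DMSO-only protein sample.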
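Note: purified Escherichia coli-expressed rice kinase domain construct.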

Compound | thermal shift delta Tm [°C]
Cc1cnc(Nc2ccc(OCCN3CCCC3)cc2)nc1Nc1cccc(S(=O)(=O)NC(C)(C)C)c1 | 0.5
CN1CCN(CCOc2cc(OC3CCOCC3)c3c(Nc4c(Cl)ccc5c4OCO5)ncnc3c2)CC1 [Saracatinib (AZD0530)] | 0.55
Cn1cc(-c2ccc(F)c(C(F)(F)F)c2)nc1C1CCN(c2ncnc3[nH]ncc23)CC1 | 0.34
O=C(O)c1ccc2c(c1)nc(Nc1cccc(Cl)c1)c1ccncc12 [Silmitasertib (CX-4945)] | 0.97
Cn1c(=O)c(F)c(Nc2ccc(I)cc2F)c2c(=O)n(C[C@@H](O)CO)cnc21 | 1.5
O=C(NC[C@H](O)CO)c1ccncc1Nc1ccc(I)cc1F | 0.72
COc1c(C)c(C(=O)c2ccc(N)c(C(=O)O)c2)n2ccccc12 | 0.92
COc1cc(N2CCC(N)CC2)ccc1Nc1ncc(Cl)c(-c2c[nH]c3ccccc23)n1 | 1.19
C=CC(=O)Nc1ccc2ncnc(Nc3ccc(OCc4cccc(F)c4)c(Cl)c3)c2c1 | 2.95
CCS(=O)(=O)N1CCN(c2ccc(Nc3ncc(C(N)=O)c(NC4CC4)n3)cc2)CC1 | 0.35
O=C1c2ccc(Nc3ccc(F)cc3F)cc2CCc2ccc(OC[C@H](O)CO)cc21 [Skepinone-L] | -0.07
CCN1C(=O)CNc2ncc(-c3ccc(-c4nc[nH]n4)nc3C)nc21 | 0.72
Cc1ccc(CNc2ncnc3ccc(-c4ccc(CO)o4)cc23)o1 | 0.27
CCc1cncnc1N1CCN(Cc2nc3ccc(C(F)(F)F)cc3[nH]2)CC1 | 0.73
Cc1cc(CN2CCN(c3c(Br)cnc4nc(-c5ccc(N6CCN(C)CC6)cc5)[nH]c34)CC2)no1 | 0.7
Cc1nc(-c2cn3c(n2)-c2ccc(-c4cnn(C(C)(C)C(N)=O)c4)cc2OCC3)n(C(C)C)n1 [Taselisib (GDC 0032)] | 0.07
Cc1ccc(NC(=O)c2ccc(CN3CCN(C)CC3)cc2)cc1Nc1nccc(-c2cccnc2)n1 [Imatinib Mesylate (STI571)] | 0.51
O=c1cc(N2CCOCC2)oc2c(-c3ccccc3)cccc12 | 1.28
Nc1ncccc1-c1nc2ccc(-c3ccccc3)nc2n1-c1ccc(C2(N)CCC2)cc1 [Miransertib (ARQ 092) HCl] | -1.04

Compound | thermal shift delta Tm [°C]
CNS(=O)(=O)C[C@H]1CC[C@H](N(C)c2[nH]cnc3nccc2-3)CC1 [Oclacitinib] | 0.11
N#Cc1ccc2[nH]c(O)c(-c3ccc(CN4CCOCC4)cn3)c2c1 | 0.82
C[C@]1(O)C[C@@H](c2nc(-c3ccc4ccc(-c5ccccc5)nc4c3)c3c(N)nccn32)C1 [Linsitinib (OSI-906)] | 1.27
CN1CCC(COc2cnc(-c3cccc(Cn4nc(-c5cccc(C#N)c5)ccc4=O)c3)nc2)CC1 | 0.34
CC(C)(C)c1nc(-c2ccc(NC(=O)Nc3cccc(C(F)(F)F)c3)c3ccccc23)c2c(N)nccn12 [kira6] | 0.03
Oc1c(F)cc(-c2cnccc2-c2ccc(N3CCOCC3)cc2)cc1F | 0.35
CC(C)[C@H](CO)Nc1nc(Nc2cccc(Cl)c2)c2ncn(C(C)C)c2n1 [Purvalanol A] | 0.09
CNC(=O)c1cc(Oc2ccc(NC(=O)Nc3ccc(Cl)c(C(F)(F)F)c3)cc2)ccn1 [Sorafenib] | 1.92
O=c1cc(-c2cccc3c2Sc2ccccc2S3)oc(N2CCOCC2)c1 | 0.78
N#Cc1c(Oc2ccc(F)c(NC(=O)Cc3cccc(C(F)(F)F)c3)c2)ccc2nc(NC(=O)C3CC3)sc12 | 0.79
CC[C@@](C)(Nc1ccnc(-c2c[nH]c3ncccc23)n1)C(=O)NCC(F)(F)F [Decernotinib (VX-509)] | 0.36
CCNC(=O)Nc1ccc(-c2nc3c(c(N4CCOC[C@@H]4C)n2)CCN(C2COC2)C3)cc1 | 0.04
COc1cc(OC)cc(N(CCNC(C)C)c2ccc3ncc(-c4cnn(C)c4)nc3c2)c1 | -0.54
C[C@@]1(C(=O)Nc2ccc(F)nc2)CCCN1c1nc(Nc2cc(C3CC3)n[nH]2)c2cccn2n1 | 1.05
O=C1CCc2c(Oc3ccc4c(c3)[C@@H]3[C@H](O4)[C@H]3c3nc4cc(C(F)(F)F)ccc4[nH]3)ccnc2N1 [Lifirafenib (BGB-283)] | 1.17
O=C1Nc2ccc(CN3C(=O)CSC3=O)cc2/C1=C/c1cc(CN2CCOCC2)c[nH]1 | -0.68
CN(c1ccccc1CNc1nc(Nc2ccc3c(c2)CC(=O)N3)ncc1C(F)(F)F)S(C)(=O)=O | 1.12
Cc1nc(N)sc1-c1ccnc(Nc2ccc(N3CCOCC3)cc2)n1 | 0.79
